Measurements as given in paper PMC5540273 (PLoS ONE, 2017).

Experiments:
Conditions in all cases: concentration: 1 μM, replicates: in singlicate; n = 1
[1] = system: T1, DLK
T1 construct: gene MAP3K12

[2] = system: T2, DMPK2
T2 construct: gene CDC42BPG

[3] = system: DMPK
[4] = system: T3, DRAK1
T3 construct: gene STK17A

[5] = system: T4, DRAK2
T4 construct: gene STK17B

[6] = system: DYRK1A
[7] = system: DYRK1B
[8] = system: DYRK2
[9] = system: EGFR
[10] = system: EIF2AK1
[11] = system: EPHA1
[12] = system: EPHA2
[13] = system: EPHA3
[14] = system: EPHA4
[15] = system: EPHA5
[16] = system: EPHA6
[17] = system: EPHA7
[18] = system: EPHA8
[19] = system: EPHB1
[20] = system: EPHB2
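Also: KINOMEscan kinase panel screen.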

| Compound | %Inh [1] [%] | %Inh [2] [%] | %Inh [3] [%] | %Inh [4] [%] | %Inh [5] [%] | %Inh [6] [%] | %Inh [7] [%] | %Inh [8] [%] | %Inh [9] [%] | %Inh [10] [%] | %Inh [11] [%] | %Inh [12] [%] | %Inh [13] [%] | %Inh [14] [%] | %Inh [15] [%] | %Inh [16] [%] | %Inh [17] [%] | %Inh [18] [%] | %Inh [19] [%] | %Inh [20] [%] |
| --- | --- | --- | --- | --- | --- | --- | --- | --- | --- | --- | --- | --- | --- | --- | --- | --- | --- | --- | --- | --- |
| COc1ccc(-c2cc3c(C)nc(N)nc3n([C@H]3CC[C@H](O)CC3)c2=O)cn1 | 5 | 0 | 0 | 0 | 0 | 0 | 4 | 0 | 0 | 0 | 12 | 8 | 0 | 0 | 0 | 0 | 0 | 0 | 0 | 0 |
| Fc1cccc(CSc2nnc(-c3ccc4c(c3)CCO4)o2)c1 | 0 | 9 | 0 | 27 | 18 | 62 | 37 | 7 | 17 | 26 | 0 | 0 | 13 | 0 | 7 | 0 | 10 | 11 | 9 | 23 |
| CCc1nc(-c2cccc(C)c2)c(-c2ccncc2)s1 | 0 | 79 | 0 | 0 | 0 | 0 | 0 | 0 | 0 | 9 | 0 | 17 | 4 | 6 | 2 | 0 | 0 | 0 | 8 | 2 |
| COc1cc2ncn(-c3cc(OCCCc4ccccc4)c(C(N)=O)s3)c2cc1OC [GSK205189] | 0 | 0 | 0 | 0 | 0 | 7 | 0 | 0 | 15 | 1 | 0 | 0 | 0 | 3 | 1 | 5 | 5 | 17 | 4 | 0 |
| Cn1c(=O)c(F)c(Nc2ccc(I)cc2F)c2c(=O)n(OC[C@H](O)CO)cnc21 | 0 | 20 | 17 | 0 | 10 | 0 | 0 | 0 | 3 | 0 | 36 | 15 | 0 | 16 | 5 | 12 | 14 | 19 | 20 | 34 |
| COc1cc2nccc(Nc3ccc(OCc4ccc(NC(C)=O)cc4)cc3)c2cc1OC.Cl [GW440135] | 27 | 0 | 0 | 7 | 0 | 15 | 1 | 4 | 18 | 17 | 19 | 16 | 0 | 13 | 0 | 16 | 5 | 5 | 6 | 0 |
| Nc1nc(N)c2nc(-c3ccccc3)[nH]c2n1 [SKF-12778] | 1 | 0 | 25 | 8 | 0 | 34 | 13 | 44 | 14 | 21 | 12 | 20 | 3 | 17 | 3 | 8 | 3 | 4 | 18 | 10 |
| Nc1n[nH]c2ncc(-c3ccccc3)cc12 [SB-517081] | 27 | 0 | 0 | 34 | 0 | 17 | 0 | 30 | 0 | 18 | 0 | 2 | 0 | 0 | 0 | 0 | 5 | 10 | 18 | 14 |
| COc1ccc(-n2cnc3c(N)ncnc32)cc1 [SKF-97236] | 0 | 0 | 6 | 43 | 0 | 1 | 0 | 0 | 0 | 31 | 0 | 13 | 0 | 0 | 4 | 0 | 1 | 10 | 19 | 0 |
| Cc1c(Cn2c(C)nn3c(=O)cc(N4CCO[C@H](C)C4)nc23)cccc1C(F)(F)F [GSK2373690] | 0 | 5 | 23 | 1 | 1 | 19 | 20 | 17 | 10 | 0 | 4 | 26 | 0 | 3 | 1 | 0 | 22 | 29 | 8 | 0 |
| CCS(=O)(=O)c1ccc(OC)c(Nc2ncc(-c3ccc(F)cc3)o2)c1.Cl [GW591947] | 25 | 13 | 6 | 10 | 0 | 12 | 0 | 17 | 4 | 5 | 0 | 0 | 0 | 0 | 0 | 0 | 0 | 1 | 11 | 64 |
| COc1cccc(-n2cnc3c(N)ncnc32)c1 [SKF-97416] | 17 | 7 | 11 | 37 | 0 | 12 | 2 | 39 | 18 | 35 | 9 | 0 | 4 | 4 | 3 | 0 | 0 | 0 | 0 | 19 |
| CCCC(=O)Nc1n[nH]c2ncc(-c3cccc4ccccc34)cc12 [SB-642057] | 0 | 4 | 0 | 0 | 0 | 30 | 0 | 4 | 20 | 13 | 0 | 0 | 0 | 2 | 0 | 0 | 4 | 1 | 15 | 19 |
| COc1cc(Nc2ccnc3ccc(C(F)(F)F)cc23)cc(OC)c1OC [GW577382] | 32 | 4 | 0 | 0 | 0 | 4 | 16 | 0 | 27 | 2 | 61 | 35 | 27 | 14 | 2 | 0 | 10 | 75 | 10 | 26 |
| COc1ccc(CNC(=O)NC2CCN(c3ccnc(Nc4ccc(F)cc4)n3)C2)cc1 (stereo not drawn) [GSK1379706] | 42 | 16 | 0 | 6 | 0 | 0 | 0 | 0 | 20 | 0 | 0 | 7 | 17 | 8 | 0 | 0 | 1 | 16 | 16 | 30 |
| O=C1NC(=O)C(c2ccccc2)=C1Nc1cccc(O)c1 [SB-390534] | 0 | 0 | 0 | 5 | 0 | 25 | 0 | 0 | 7 | 0 | 24 | 0 | 8 | 0 | 0 | 10 | 16 | 0 | 0 | 0 |
| CCC(=O)c1c(-c2ccccc2)c2cc(Cl)ccc2c(=O)n1Cc1cc(S(C)(=O)=O)n(CC(N)=O)n1 | 0 | 0 | 0 | 0 | 0 | 0 | 0 | 0 | 0 | 0 | 0 | 15 | 0 | 0 | 0 | 0 | 0 | 0 | 0 | 0 |
| O=C(Nc1n[nH]c2nc(-c3ccccc3)c(Br)cc12)C1CC1 [SB-708998] | 17 | 0 | 0 | 5 | 0 | 8 | 0 | 1 | 1 | 34 | 23 | 27 | 0 | 11 | 3 | 9 | 0 | 15 | 23 | 9 |
